172 sequences from paper PMC6212790, “How bacterial xenogeneic silencer rok distinguishes foreign from self DNA in its resident genome” can be followed below.

Over roughly 33,000 sequences, “e-score” has its median near -0.037; the highest 2% begin near 0.34. For the sample, the highest values were picked, then their nearest neighbours and some sequences at random.

This test addresses T1, GST-Rok (full length) (Bacillus subtilis subsp. subtilis str. …, UniProt O34857 1-191).
T1 sequence: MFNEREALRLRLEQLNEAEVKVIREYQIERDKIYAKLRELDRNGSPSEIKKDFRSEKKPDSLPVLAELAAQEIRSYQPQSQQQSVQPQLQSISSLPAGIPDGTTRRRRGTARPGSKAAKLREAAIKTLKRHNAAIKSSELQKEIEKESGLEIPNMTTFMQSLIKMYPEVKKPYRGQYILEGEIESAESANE
Kind of test: protein binding microarray; Rok is a gene silencer of Bacillus subtilis; high values mean tight binding. To be noted: protein: recombinant; tags: GST (pTH5325, pDEST15-Magic modified); dsDNA, one strand shown. In outline: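 Every oligonucleotide joins a 25-mer constant primer to a 35-mer variable part drawn from a de Bruijn sequence of order 10, so each non-palindromic 8-mer appears at least 32 times and each palindromic 8-mer 16 times. The preference for every 8-mer is reported as a unitless, rank-based enrichment score (E-score). This score spans 0.5 for the most favored 8-mer to −0.5 for the most disfavored.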
Regarding ATACGGTA, the binding signal turned out to be 0.348 E-score. Then GTCCCGGA, with -0.141 E-score; and ATACTAGC, with 0.321 E-score; and AAATTTAT, with 0.351 E-score. Turning to TAGGCTAA, the binding signal was -0.112 E-score. Under GCGTATCA stands 0.0845 E-score; under TGTTAACA, 0.207 E-score. In the case of AGGCTCGA, the binding signal was -0.0603 E-score.

For CCTAGTAA, the binding signal worked out at 0.256 E-score. Under AATTATAC stands 0.377 E-score; under CACTACAG, -0.0355 E-score. Under AAGGATCA stands -0.129 E-score; under ACTAACTC, 0.12 E-score; under ATAGGTAA, 0.223 E-score.

As to CAGCTGTA, the binding signal was 0.0605 E-score. Then AACCCAGG, with -0.0972 E-score. Under AGTGGCAG stands -0.029 E-score. Under CGCCCAAC stands -0.14 E-score; under AATAGATG, 0.261 E-score; under AATTACTG, 0.191 E-score.

As to ATCTAGCA, the binding signal is 0.339 E-score. Then AACATACG, with 0.205 E-score; and ACTAGTTC, with 0.329 E-score; and CTATAGTA, with 0.365 E-score. Under ATGGGCTA stands 0.0395 E-score; under ACAATATA, 0.298 E-score; under GATGTAGC, 0.0838 E-score. For AGTCTCTA, the binding signal came out at 0.0503 E-score. With GCAGAAAC, the binding signal turned out to be -0.0153 E-score. Take ATAATATC: the binding signal came to 0.274 E-score. With AAGAGCGA, the binding signal came out at -0.102 E-score. Then CGTAGTCC, with -0.0635 E-score.

On to AATGTACA, for which the binding signal turned out to be 0.347 E-score. Then ACTACTCG, with 0.187 E-score; and GATTTACC, with 0.275 E-score. Then AAAAAGTT, with 0.0934 E-score. With CTAAGGCC, the binding signal is -0.158 E-score. Then TACCAGCA, with 0.135 E-score. Then ACGATTCA, with -0.00504 E-score. In the case of GCGGTATA, the binding signal turned out to be 0.347 E-score. Then GTTGGCGA, with -0.0273 E-score.

As to AAATATAT, the binding signal amounted to 0.429 E-score. Regarding AGCGACAG, the binding signal is -0.152 E-score. Then AACTACGA, with 0.292 E-score; and GCAATTTA, with 0.279 E-score. Then AGGTAGTC, with 0.0956 E-score; and AGCCAAAT, with 0.0925 E-score.

On to AGATTTCA, for which the binding signal is 0.0391 E-score.

In the case of ATATAGAG, the binding signal is 0.208 E-score. Under TGCCAGCA stands 0.156 E-score. With ATCTAGCC, the binding signal was 0.178 E-score. Consider ATATACCG, for which the binding signal came to 0.385 E-score. TAGTTTCA: the binding signal is 0.392 E-score.

For the sequence AATGACCG, the binding signal was found to be -0.0639 E-score. Take GGACTCTA: the binding signal amounted to -0.165 E-score. Under AATGTATG stands 0.272 E-score; under AATTACTA, 0.434 E-score.

Consider CTATATTA, for which the binding signal was determined as 0.384 E-score.

TAACAGTA: the binding signal was determined as 0.355 E-score. Then CTAGGTCA, with -0.0595 E-score; and CCAGACGG, with -0.108 E-score; and AACGAAGC, with -0.108 E-score. Then CGACGAGA, with -0.0756 E-score; and AAGTGGTA, with 0.348 E-score; and ATTATACG, with 0.381 E-score. Under TACATGTA stands 0.339 E-score; under CAATTTAA, 0.152 E-score; under AAATGATT, -0.0952 E-score.

GATACTAC: the binding signal was found to be 0.278 E-score.

For AGTTACGA, the binding signal turned out to be 0.167 E-score. Then ATCTACCG, with 0.409 E-score; and CTAAAATA, with 0.262 E-score; and AACCGGTA, with 0.274 E-score. Regarding CTCTATAA, the binding signal was 0.0692 E-score. Under AGGTATAA stands 0.322 E-score; under GATAGTAC, 0.18 E-score; under AGATAACA, 0.241 E-score. Then AGTGAAGA, with -0.00169 E-score; and TAACACTA, with 0.284 E-score; and GCAACTGA, with -0.0401 E-score.

Turning to GACGACGC, the binding signal is 0.0038 E-score. Under AGATGCAA stands -0.00215 E-score; under CCTAGTAC, 0.125 E-score.

In the case of ATAACTAC, the binding signal worked out at 0.316 E-score. Under AAATTACA stands 0.301 E-score. Under GATTGTAC stands 0.317 E-score; under GCATATTA, 0.242 E-score. Under GCAAACTA stands 0.386 E-score; under GTATAAGA, 0.199 E-score; under AATATACA, 0.388 E-score.

For TCAACCAA, the binding signal was -0.0239 E-score. For the sequence GTAGATAA, the binding signal was determined as 0.407 E-score.

Regarding GAGCTCAC, the binding signal turned out to be -0.145 E-score.

Consider AAGTATAC, for which the binding signal stood at 0.251 E-score. Then AAGATGGT, with 0.0131 E-score; and TCACAGAA, with 0.0426 E-score; and CAAACGAA, with 0.108 E-score. Under GGGTTGCA stands -0.161 E-score; under GTGCTATA, 0.147 E-score; under CCTAGGTA, 0.0506 E-score. Then CTTATTAC, with 0.299 E-score. Take GCTAACTA: the binding signal was 0.341 E-score.

Regarding GCTATACA, the binding signal is 0.201 E-score. In the case of GGACGCTA, the binding signal is 0.000145 E-score. Under GTACGGCA stands -0.048 E-score; under AAATAGCG, 0.0843 E-score; under ACAAGTAA, 0.185 E-score.

Take CACTTTAG: the binding signal was -0.146 E-score. Then AACACCGT, with 0.146 E-score; and GGCAGCTA, with -0.0821 E-score.

With AAACTAGA, the binding signal stood at 0.355 E-score. As to ACATCGAT, the binding signal stood at 0.166 E-score. With AATTCCGT, the binding signal was -0.114 E-score. AGAATGAA: the binding signal stood at 0.111 E-score.

On to TAAGCCGA, for which the binding signal is -0.0712 E-score.

Take CTAAATTA: the binding signal was 0.252 E-score. With ACATCAAG, the binding signal is 0.00272 E-score. With ATACTACC, the binding signal was determined as 0.36 E-score. As for CTTATAAA, the binding signal was 0.0863 E-score.

As for ATAACAAT, the binding signal worked out at 0.266 E-score.

For the sequence ATATAGGA, the binding signal is 0.195 E-score.

Regarding CAAAATAC, the binding signal worked out at 0.351 E-score. Then AAACTACC, with 0.475 E-score. Then ACTGCCGC, with -0.152 E-score; and CCTCGGTA, with 0.0273 E-score. Under GTATTTTA stands 0.411 E-score. In the case of ACTTGATG, the binding signal was -0.00809 E-score. In the case of AACTATAA, the binding signal worked out at 0.326 E-score. Under CCCGATAC stands 0.00567 E-score. Then AACTTCTA, with 0.296 E-score; and AGTACAAA, with 0.343 E-score. Under CATTTCTA stands 0.288 E-score.

For the sequence ATGAGATC, the binding signal was 0.0598 E-score. Then ATCTACTC, with 0.251 E-score; and GGTAGCAA, with 0.241 E-score; and AAAACTAG, with 0.334 E-score. For the sequence CATAGGCA, the binding signal turned out to be 0.0952 E-score. Take GACTAGTA: the binding signal was 0.365 E-score. Then ACTACTAC, with 0.4 E-score; and AACTTATC, with 0.134 E-score. Under ATTCGAAG stands 0.09 E-score; under CATGCTGA, -0.132 E-score; under AGGTAGAC, 0.191 E-score. Then CGGTAGTC, with 0.173 E-score; and TACTAGCA, with 0.243 E-score.

With ATTAAGAA, the binding signal came to 0.154 E-score.

For ACCTAGAA, the binding signal was 0.109 E-score.

As to AATATATG, the binding signal is 0.33 E-score. As for ATTGTACC, the binding signal was determined as 0.239 E-score.

Turning to ATACCATA, the binding signal was 0.286 E-score. Then ATTCTACG, with 0.18 E-score; and CAAATTTA, with 0.168 E-score; and ACAACTAT, with 0.33 E-score.

On to TACATCTA, for which the binding signal came to 0.382 E-score.

GACTTATA: the binding signal was 0.257 E-score. Then TAAAAATA, with 0.369 E-score. As to CTGTATAA, the binding signal is 0.265 E-score. Take AGTAGAAT: the binding signal turned out to be 0.42 E-score. Under CATACCTA stands 0.334 E-score; under AAGGTTGT, -0.00326 E-score. Then CAACGACG, with -0.1 E-score. Regarding GTCTACTA, the binding signal is 0.261 E-score. For AACTCAAT, the binding signal was 0.296 E-score.

As to CTAACTAA, the binding signal came out at 0.29 E-score.

Regarding AGGTAGGC, the binding signal was -0.115 E-score.

For TATATGGA, the binding signal was determined as 0.343 E-score.

ATCGATAA: the binding signal came out at 0.332 E-score. Then CATTGGTA, with 0.223 E-score.

Consider TATACTAA, for which the binding signal turned out to be 0.364 E-score. Under GTAATCCA stands 0.00713 E-score; under ACGACCGC, 0.0315 E-score; under ATATCTGC, 0.221 E-score.
